Screening results as filed in PubChem BioAssay.
Rab9 promoter act: qHTS Assay for Rab9 Promoter Activators; hit rate 2.8% among 320,000; Huh7 Rab9 promoter-luciferase reporter, luminescence, 24 h; Potency, µM (highest dose often 9.22 µM), for the others: at the top dose activation, negative = inhibition, actives largely listed as activators; AID 485297, 2010; also: % of control where 0% means no effect; nearly all actives have a fitted effect of over 60% in size
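Measured in stably transfected Huh7 cells bearing a Rab9 promoter–luciferase construct: 24 h compound treatment at 37 °C, followed by luminescence detection.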
ELG1 genotoxic: qHTS screen for small molecules that induce genotoxicity in human embryonic kidney (HEK293T) cells expressing luciferase-tagged ELG1; Potency, µM (highest dose often 46 µM), for the others: at the highest dose activity change, positive = activation, most hits filed as activators; hit rate 1.3% among 330,000; HEK293T ELG1-luciferase reporter, luminescence, 16 h; also: % of control where 0% means no effect; nearly all actives have a fitted effect of over 60% in size
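ELG1-luciferase HEK293T cells, 2,000/well; compound pinned in; 16 hr, 37 °C, 5% CO2; ONE-Glo, 30 min RT; luminescence on CCD imager.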
FLuc counter: qHTS profiling assay for firefly luciferase inhibitor/activator using purifed enzyme and Km concentrations of substrates (counterscreen for miR-21 project). purified FLuc, Km substrates, luminescence inhibition. Potency, µM (titrated, usually from 57.5 µM), without a hit: top-dose activity change, negative = inhibition, most hits filed as inhibitors. hit rate 6.9% among 360,000. Luciferin 4-monooxygenase (Photinus pyralis), P08659;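 also: plate controls were vehicle for no effect and reference inhibitor for full effect; nearly all actives have a fitted effect of over 55% in size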
Target sequence (P08659 whole entry, looked up): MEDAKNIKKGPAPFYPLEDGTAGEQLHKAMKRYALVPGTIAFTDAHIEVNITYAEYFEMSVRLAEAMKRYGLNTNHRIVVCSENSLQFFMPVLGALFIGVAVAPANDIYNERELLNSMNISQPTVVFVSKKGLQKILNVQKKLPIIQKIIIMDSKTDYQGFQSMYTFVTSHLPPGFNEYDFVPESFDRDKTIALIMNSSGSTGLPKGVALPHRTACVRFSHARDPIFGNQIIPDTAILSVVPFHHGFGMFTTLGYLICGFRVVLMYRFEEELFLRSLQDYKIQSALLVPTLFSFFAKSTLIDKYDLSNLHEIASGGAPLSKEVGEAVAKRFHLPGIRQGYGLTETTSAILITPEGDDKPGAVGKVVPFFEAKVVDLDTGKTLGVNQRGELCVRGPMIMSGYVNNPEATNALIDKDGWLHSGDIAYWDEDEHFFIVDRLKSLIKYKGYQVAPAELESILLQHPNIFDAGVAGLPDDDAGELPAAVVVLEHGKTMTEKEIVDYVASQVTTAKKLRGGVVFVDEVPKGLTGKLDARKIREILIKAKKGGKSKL
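Purified P. pyralis luciferase (10nM final) with 10uM D-luciferin and 10uM ATP (Km levels) in 50mM Tris acetate pH 7.5, 10mM Mg acetate, 0.01% Tween-20, 0.05% BSA; qHTS 6-point titration, ~60 µM downward; luminescence read.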
NPC1 prom act: qHTS Assay for NPC1 Promoter Activators | Huh7 NPC1 promoter luciferase reporter, 24 h | hit rate 2.4% among 320,000 | Potency, µM (doses to about 9.22 µM), without a hit: at the top dose activation, hits mostly activators; also: % of control where 0% means no effect; nearly all actives have a fitted effect of over 60% in size
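Luciferase expression driven by the NPC1 promoter was measured in stably transfected Huh7 cells after a 24 h compound incubation, using a luciferase reagent and a luminescence read.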
ELG1 DNA repair: qHTS screen for small molecules that inhibit ELG1-dependent DNA repair in human embryonic kidney (HEK293T) cells expressing luciferase-tagged ELG1 | HEK293T ELG1-luciferase reporter, luminescence, 16 h; DNA damage induced by 5-fluorouridine | Potency, µM (highest dose often 46.1 µM), inactives show at the top dose activity change, negative = inhibition, usual class: inhibitors | hit rate 2.3% among 330,000 | AID 504467, 2011; also: % is scaled to controls: 0 for no effect and ±100 for the full control effect; nearly all actives have a fitted effect of over 55% in size
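Quantitative HTS, concentration-response format. 2,000 cells/well co-treated with 5-fluorouridine and compound, 16 hr in 5% CO2 at 37 °C; ONE-Glo luminescence read after 30 min.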
SMN2 splice up: qHTS Assay for Enhancers of SMN2 Splice Variant Expression | HEK293 SMN2-luciferase splicing reporter, luminescence, 30-36 h | Potency, µM (highest dose often 46.1 µM), for the others: at the top dose activity change, positive = activation, most hits filed as activators | hit rate 2.8% among 210,000; also: % of control where 0% means no effect; nearly all actives have a fitted effect of over 55% in size
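HEK293 cells carry an SMN2 minigene-luciferase reporter in which exon 7 inclusion puts luciferase in frame. Cells were seeded at 2000 cells/well, attached for 10-12 hours, then exposed to compounds for 30-36 hours at 37C before ONE-Glo luminescence.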
Starred values were filed as active, the others as inactive; ? = inconclusive; . = no result shown; [ ] = dose if it differs, or a comment. Rows were chosen to be rich in hits. Some 9.2% of all compounds tested hit in one or more screens of this group. Calls follow the shape of the dose curve; as a rule, active = well fitted curve in the direction sought with a large enough effect; inconclusive = small, poorly fitted or top-dose-only effect, or another doubt; inactive = no such curve, though single readings can be large; an effect the other way counts as inactive or inconclusive. Potency is read from the fitted curve at half-maximal effect.

SMILES	Rab9 promoter act	ELG1 genotoxic	FLuc counter	NPC1 prom act	ELG1 DNA repair	SMN2 splice up
Nc1ccc2nc(SCc3cccc(F)c3)sc2c1	4.5µM*	?	4.8µM*	?	?	13µM*
N#C/C(=N\Nc1ccccc1)C(=N)N1CCCCC1	?	6.5µM*	5.4µM*	2µM*	?	11µM*
Cc1cccc(C2c3[nH]c4ccccc4c3CCN2Cc2cccn2-c2ncccn2)c1 (stereo unspecified)	?	-6%	-19%	1%	?	20µM*
Cc1cc(C(=O)CCC(=O)N(C)CC(=O)Nc2ccccc2Br)c(C)s1	-2%	-8%	3%	1%	-9%	.
Cc1cccc(NC(=S)N2CCN(S(=O)(=O)c3ccc(F)cc3)CC2)c1	6%	-9%	4%	2%	-5%	.
O=C1c2ccccc2CCC12N=NCC2c1ccc(Br)cc1 (stereo unspecified)	1%	-8%	?	-1%	10%	-18%
CCOC(=O)c1c(Oc2ccc(OC)cc2)nnc(-c2ccccc2)c1-c1ccccc1	.	.	2%	.	.	-43%
Clc1cccc(-c2ccc(CNCc3ccccn3)o2)c1	10%	-10%	?	0%	22%	.
CCS(=O)(=O)c1ccc(-c2cccc(NC(=O)COc3ccccc3)c2)nn1	0%	6%	1%	0%	14%	.
CC(=O)Nc1ccc(S(=O)(=O)NC(C)c2ccccc2)cc1 (stereo unspecified)	1%	-3%	10%	2%	-5%	.
Cc1cccc(N2CC(c3nc4ccccc4[nH]3)CC2=O)c1 (stereo unspecified)	-12%	0%	-1%	0%	8%	9%
COCCNC(=S)NNC(=O)c1cc(-c2cccnc2)nc2ccccc12	0%	1%	8.5µM*	-2%	13%	.
O=C(O)c1ccc2c(c1)C(=O)N(c1nccs1)C2=O	-1%	0%	2%	3%	3%	.
COc1ccc2nc(NNC(=O)C3COc4ccccc4O3)sc2c1 (stereo unspecified)	0%	1%	-12%	0%	12%	-3%
CN(C)c1ccnc2sc(C(=O)NCc3ccccc3)c(N)c12	15%	?	?	14%	?	.
CC(C)[C@H](NS(=O)(=O)c1ccc2c(c1)OCCO2)C(=O)OCC(=O)Nc1cc(Cl)ccc1Cl	-9%	-4%	1%	0%	18µM*	-8%
Cc1cc(NCCN2CCOCC2)n2nc(C)c(-c3ccccc3)c2n1	0%	3%	-8%	1%	3%	10%
COc1ccc(/C=C/C(=O)NC2=NCCS2)cc1OC	4µM*	?	-11%	2.8µM*	?	?
COc1ccc(OC)c(C=Nc2ccccc2-c2nc3ccccc3[nH]2)c1	?	?	4.8µM*	?	?	13µM*
O=S1(=O)c2cccc3cccc(c23)N1Cc1ccc(-c2nnco2)cc1	-2%	-5%	-2%	-2%	?	-23%
C=CCn1c(SCC(=O)Nc2c(C)n(C)n(-c3ccccc3)c2=O)nc2scc(-c3ccccc3)c2c1=O	2%	-11%	9%	-3%	23µM*	-1%
Cc1ccccc1COCCN1CCN(S(=O)(=O)c2ccccc2)CCC1=O	-5%	2%	1%	-4%	-3%	.
O=C(N/N=C\c1ccco1)Nc1cccc(Cl)c1	2.5µM*	?	19µM*	3.2µM*	?	10µM*
COC(=O)CNC(=O)CNC(=O)c1nn(-c2ccc(OC)c(OC)c2)c(=O)c2ccccc12	-1%	-2%	0%	3%	-1%	.
Cc1nc(-c2nc(-c3c(C(=O)NN)noc3C)cs2)cs1	?	0%	17µM*	24%	?	?
SMILES	Rab9 promoter act	ELG1 genotoxic	FLuc counter	NPC1 prom act	ELG1 DNA repair	SMN2 splice up
CCOC(=O)C(=O)Nc1cc(C(=O)OC)cc(C(=O)OC)c1	2%	0%	1%	-2%	5%	12%
O=C(Nc1cccnc1)c1ccc(-c2cc(Cl)ccc2Cl)o1	4%	-8%	17µM*	0%	?	-4%
NC(=S)N/N=C/c1c(O)c(Br)cc2oc3c(c12)CCCC3	-6%	0%	-1%	-2%	21µM*	.
CC1CCN(C(=O)COC(=O)c2ccc3c(c2)OCO3)CC1	3.5µM*	?	17µM*	?	?	21%
CCOc1ccc(/C=C2\SC(=S)N(CCC(=O)Nc3ccc(C(=O)O)cc3)C2=O)cc1	-8%	13%	2.7µM*	3%	?	.
COc1ccccc1NC(=O)c1ccc2c(c1)C(=O)N(c1ccccc1OC)C2=O	-5%	6%	?	-1%	-12%	.
CC(=O)Nc1ccc(NC(=O)COC(=O)/C(=C/c2ccccc2)n2nnnc2C)cc1	13%	-4%	-1%	-11%	?	.
COc1cc(/C=C/C(=O)c2ccc(C)cc2)ccc1OCC#N	-4%	-13%	17µM*	-4%	?	-112%
CC1(C)CC2CC(C)(CN2/C=N/c2sc3c(c2C#N)CC(C)(C)NC3(C)C)C1 (stereo unspecified)	-13%	-1%	0%	4%	23µM*	.
CSc1nc(/C=C2\C=Nc3ccccc32)c(O)n1C	15%	13%	13µM*	0%	?	?
Cc1ccccc1NC(=O)N1CCN(c2ncccn2)CC1	-3%	2%	1%	0%	12%	18%
CC1CC(C)CN(C(=O)COC(=O)/C=C/c2cccc([N+](=O)[O-])c2)C1 (stereo unspecified)	6%	2%	-8%	-4%	-8%	.
Cn1c(=O)c2sccc2n2c(CCC(=O)N3CCN(c4ccc(F)cc4)CC3)nnc12	.	.	-1%	.	.	1%
CCc1ccc(N2C(=O)c3sc4nnc(-c5ccccc5)c(=O)n4c3C2=O)cc1	-13%	8%	19µM*	-3%	-11%	8%
COc1ccc(C2=C(C=Nc3c(C)n(C)n(-c4ccccc4)c3=O)C(c3ccccc3C)c3ccccc3O2)cc1OC (stereo unspecified)	-11%	-9%	-1%	-3%	2.9µM*	-14%
Cc1ccc(-c2ccc(SCC(=O)c3ccccc3)nn2)cc1	?	?	15µM*	?	?	6.3µM*
Cc1ccc2nc(Cl)c3cc(C(=O)N4CCCC(C)C4)sc3c2c1 (stereo unspecified)	.	.	-4%	.	.	-15%
Cc1ccc2nc(NC(=O)CCCC(=O)O)sc2c1	-41%	-10%	5.4µM*	-30%	-16%	-8%
CCc1ccc(NC(=O)NC2CCCCCCC2)cc1	1.1µM*	?	3.8µM*	0.71µM*	?	.
CCOc1ccc(/C=N/NC(=O)CN2CCCCC2)cc1OCC	13%	2%	1%	2%	-4%	.
COc1ccc(NS(=O)(=O)c2ccc3nc(COc4ccc5ccccc5c4)[nH]c3c2)cc1	2%	-6%	-7%	0%	23µM*	.
Cc1nc2nc(-c3ccc(Cl)cc3)[nH]n2c(=O)c1C	2.2µM*	?	6µM*	2.5µM*	?	?
